# Reference: PubChem BioAssay
# Records with an inconclusive call do not appear. Calls of active or inactive are those of the source.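 Rule for the calls, unless noted: active = differentiation response of at least 50%, scaled between solvent and reference control, from cells with both markers; inactive = the rest.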
# Key:
# [1] = rapamycin-like changes in RPL19A-GFP expression – cell-based, S. cerevisiae, multiplex flow cytometry, primary screen (AID 1862; in the data active = percent of DMSO control GFP below about 86%;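 note: lower values mimic rapamycin by blocking the RPL19A rise seen in DMSO cells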); settings: S. cerevisiae RPL19A-GFP strain, flow cytometry fluorescence, 3 h; at 10 µM; stronger effect = lower value
# [2] = TOR pathway GLN3 branch reporter MEP2-GFP changes – S. cerevisiae, multiplex flow cytometry, primary screen (AID 1867;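 active = GFP response, as percent of the DMSO control, above the screen-wide mean plus 3 SD, about 139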;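 note: median GFP channel fluorescence of barcode-gated MEP2-GFP cells measured by flow cytometry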); settings: S. cerevisiae MEP2-GFP strain, 3 h, at 10 µM, stronger effect = higher value, 100% means same as DMSO wells
# [3] = TOR pathway RTG branch CIT2 reporter changes – S. cerevisiae, GFP fusion, multiplex flow cytometry, primary screen (AID 1870;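 active = percent response above a set limit, the screen-wide mean plus 3 SD, cut at about 130% in these data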;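 note: barcoded CIT2-GFP strain pooled with four other GFP strains with rapamycin as positive control; median GFP fluorescence per well over plate mean of DMSO wells so 100% = DMSO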); settings: S. cerevisiae CIT2-GFP expression, 3 h, at 10 µM, stronger effect = higher value
# [4] = TOR pathway LAP4-GFP level changes – S. cerevisiae, multiplex flow cytometry, primary screen (AID 1873;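 active = GFP signal, as percent of the solvent control, above the screen mean plus 3 SD, about 149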); settings: S. cerevisiae LAP4-GFP expression, 3 h, at 10 µM, stronger effect = higher value
# [5] = yeast AGP1-GFP level changes, GLN3 branch – cell-based, multiplex flow cytometry, S. cerevisiae, primary screen (AID 1887;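 active = GFP signal above the screen-wide mean plus 3 SD, that is over about 124.5% of the solvent control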;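 note: AGP1-GFP fusion strain of S. cerevisiae within a five-strain barcoded multiplex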); settings: 3 h, at 10 µM, stronger effect = higher value
# [6] = hit retest on RPL19A-GFP reporter strain – cell-based, S. cerevisiae, flow cytometry, cherry picks, mother/daughter gates, confirmation (AID 2270;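 active = GFP response below 50% of the DMSO control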); settings: 3 h, at 10 µM, stronger effect = lower value, 100 = same GFP as DMSO wells
# [7] = yeast TOR pathway reporter LAP4-GFP change – cell-based, cherry picks, flow cytometry, mother/daughter gates, confirmation (AID 2271;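 active = GFP response above 150% of the DMSO control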;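 note: ratio of sample to DMSO plate mean so 100% equals DMSO level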); settings: S. cerevisiae LAP4-GFP strain, 3 h, at 10 µM, stronger effect = higher value, 100 means same as DMSO control
# [8] = TOR pathway reporter MEP2-GFP, retest of hits – S. cerevisiae, flow cytometry GFP, cherry picks, confirmation (AID 2272;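 active = GFP response above 150% of the DMSO control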;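 note: ratio of well signal to plate DMSO mean so 100% equals DMSO level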); settings: S. cerevisiae MEP2-GFP strain, 3 h, at 10 µM, stronger effect = higher value
# [9] = TOR pathway CIT2 reporter hit retest – S. cerevisiae, GFP fusion, cherry picks, mother/daughter gates, confirmation (AID 2274;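 active = GFP response above 150% of the DMSO level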); settings: S. cerevisiae CIT2-GFP strain, flow cytometry, 3 h, at 10 µM, stronger effect = higher value
# [10] = reduced mouse 2C T cell binding to pMHC/ICAM-1 vesicles – MLPCN validation set, flow cytometry, LFA-1/ICAM-1 modulator project, pilot screen (AID 2523;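 active = response below a set limit, under 55% cells CD8-positive and vesicle-bound, and CD8 cells' 90th-percentile brightness under 279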;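 for vesicle binding response: mean PE anti-B7-1 fluorescence of CD8+ cells relative to row control; 100% = QL9-loaded vesicles with DMSO vehicle in the same plate row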); settings: 2C mouse CD8+ T cells, at 7 µM, stronger effect = lower value; double positive events: measured here: CD8+/vesicle+ event percentage
# [11] = molecular target: Integrin beta-1 (Homo sapiens) + Integrin alpha-4 (Homo sapiens) (UniProt P13612+P05556); test: alpha4beta1 integrin LIBS antibody binding reduction – U937 cells, HUTS-21 mAb, flow cytometry, validation set, VLA-4 allosteric modulator project, pilot screen (AID 2674;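 active = inhibition above 50%, about 3 SD of the validation set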;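 note: antibody binding induced by the VLA-4 ligand LDV present at three times its Kd; 0% = LDV ligand with antibody and no compound and 100% = antibody without LDV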); settings: HUTS-21 LIBS mAb binding, at 6.7 µM, stronger effect = higher value, binding induced by LDV ligand
# Chain of Integrin beta-1 (Homo sapiens) + Integrin alpha-4 (Homo sapiens) (P05556 whole entry, looked up): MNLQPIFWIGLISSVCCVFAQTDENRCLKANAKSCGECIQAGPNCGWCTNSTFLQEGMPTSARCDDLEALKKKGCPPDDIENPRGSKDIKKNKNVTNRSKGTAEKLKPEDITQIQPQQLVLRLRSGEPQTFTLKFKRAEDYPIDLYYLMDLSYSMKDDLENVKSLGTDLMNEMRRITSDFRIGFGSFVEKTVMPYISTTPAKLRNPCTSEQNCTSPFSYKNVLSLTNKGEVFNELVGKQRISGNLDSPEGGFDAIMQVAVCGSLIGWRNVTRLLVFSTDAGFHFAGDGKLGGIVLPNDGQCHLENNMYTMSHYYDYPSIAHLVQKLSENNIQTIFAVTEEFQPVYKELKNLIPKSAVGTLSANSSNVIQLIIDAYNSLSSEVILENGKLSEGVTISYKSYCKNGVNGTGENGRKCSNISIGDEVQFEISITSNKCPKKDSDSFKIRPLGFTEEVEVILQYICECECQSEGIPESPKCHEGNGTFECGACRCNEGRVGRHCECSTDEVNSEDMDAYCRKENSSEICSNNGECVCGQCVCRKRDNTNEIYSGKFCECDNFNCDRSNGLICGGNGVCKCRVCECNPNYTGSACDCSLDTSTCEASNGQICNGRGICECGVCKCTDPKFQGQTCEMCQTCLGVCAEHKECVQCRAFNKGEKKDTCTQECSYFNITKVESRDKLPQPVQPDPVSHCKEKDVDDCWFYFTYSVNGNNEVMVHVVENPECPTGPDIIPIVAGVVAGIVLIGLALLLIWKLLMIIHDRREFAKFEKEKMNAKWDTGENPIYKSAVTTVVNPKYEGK
# Chain of Integrin beta-1 (Homo sapiens) + Integrin alpha-4 (Homo sapiens) (P13612 whole entry, looked up): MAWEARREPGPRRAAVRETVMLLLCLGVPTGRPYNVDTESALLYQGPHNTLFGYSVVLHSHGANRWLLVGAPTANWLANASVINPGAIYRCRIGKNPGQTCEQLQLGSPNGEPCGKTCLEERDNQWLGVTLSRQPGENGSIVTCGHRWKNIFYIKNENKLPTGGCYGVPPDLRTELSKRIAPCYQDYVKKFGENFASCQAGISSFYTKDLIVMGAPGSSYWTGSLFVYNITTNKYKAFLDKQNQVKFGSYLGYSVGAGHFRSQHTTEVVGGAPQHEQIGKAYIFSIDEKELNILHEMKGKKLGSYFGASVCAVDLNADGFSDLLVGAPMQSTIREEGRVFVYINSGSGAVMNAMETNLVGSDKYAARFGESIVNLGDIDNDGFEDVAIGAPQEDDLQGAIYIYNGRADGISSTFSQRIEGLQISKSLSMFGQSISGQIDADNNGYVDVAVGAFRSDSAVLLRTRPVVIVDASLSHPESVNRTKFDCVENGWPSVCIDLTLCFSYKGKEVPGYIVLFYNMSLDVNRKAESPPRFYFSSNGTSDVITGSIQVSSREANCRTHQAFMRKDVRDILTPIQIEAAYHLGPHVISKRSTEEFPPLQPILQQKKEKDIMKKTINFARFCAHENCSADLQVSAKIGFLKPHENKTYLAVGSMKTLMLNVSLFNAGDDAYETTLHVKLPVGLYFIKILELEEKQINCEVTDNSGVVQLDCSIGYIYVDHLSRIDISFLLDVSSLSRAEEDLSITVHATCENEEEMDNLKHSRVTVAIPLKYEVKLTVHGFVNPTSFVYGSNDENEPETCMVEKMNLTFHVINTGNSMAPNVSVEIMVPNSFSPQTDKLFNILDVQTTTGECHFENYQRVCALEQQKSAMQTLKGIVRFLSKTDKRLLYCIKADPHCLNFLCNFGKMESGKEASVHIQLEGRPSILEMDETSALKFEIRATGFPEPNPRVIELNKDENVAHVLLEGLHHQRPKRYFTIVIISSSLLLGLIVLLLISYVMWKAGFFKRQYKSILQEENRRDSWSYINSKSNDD
# [12] = calorie-restriction mimetic ROS inhibitors, yeast – validation compound set, pilot screen (AID 2706;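 active = superoxide response below 65% of plate, a cut near 3 SD across the whole screen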;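 note: yeast exposed to compound for one week at 30 degrees C before staining; 100% = mean of all compound wells on the same plate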); settings: S. cerevisiae aging, superoxide DHE fluorescence; at 10 µM; stronger effect = lower value
# [13] = molecular target: Beta-adrenergic receptor kinase 1 (Homo sapiens) (UniProt P25098); test: GRK2 binders displacing RNA aptamer, biochemical, validation, human GRK2, bead flow cytometry (AID 488806;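 active = aptamer binding inhibition above 30%, about 3 SD of noise from non-fluorescent compounds; inactive = inhibition at or below 30%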); settings: bead-bound GRK2, FAM-aptamer displacement, at 10 µM, stronger effect = higher value
# Chain of Beta-adrenergic receptor kinase 1 (Homo sapiens) (P25098 whole entry, looked up): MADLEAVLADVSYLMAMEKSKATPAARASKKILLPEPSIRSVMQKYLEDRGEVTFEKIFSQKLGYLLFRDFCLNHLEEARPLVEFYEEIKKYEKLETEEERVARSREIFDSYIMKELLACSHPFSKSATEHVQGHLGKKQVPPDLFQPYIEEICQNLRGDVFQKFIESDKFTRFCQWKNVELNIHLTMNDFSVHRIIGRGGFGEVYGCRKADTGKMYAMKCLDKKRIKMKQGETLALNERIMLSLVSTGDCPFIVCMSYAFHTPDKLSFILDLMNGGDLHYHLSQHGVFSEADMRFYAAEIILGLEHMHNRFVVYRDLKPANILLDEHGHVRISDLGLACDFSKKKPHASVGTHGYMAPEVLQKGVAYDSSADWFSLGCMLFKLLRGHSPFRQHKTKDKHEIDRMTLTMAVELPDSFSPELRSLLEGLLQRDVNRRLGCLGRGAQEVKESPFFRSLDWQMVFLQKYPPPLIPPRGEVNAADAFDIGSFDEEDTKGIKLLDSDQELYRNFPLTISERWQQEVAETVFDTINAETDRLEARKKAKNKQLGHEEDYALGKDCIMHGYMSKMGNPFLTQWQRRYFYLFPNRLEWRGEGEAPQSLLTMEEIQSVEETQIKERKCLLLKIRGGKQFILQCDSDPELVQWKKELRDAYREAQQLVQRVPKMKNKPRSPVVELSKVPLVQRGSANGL
# [14] = molecular target: Beta-2 adrenergic receptor (Homo sapiens) (UniProt P07550); test: agonist-induced loss of surface beta2AR – cell-based, FAP fluorogen, flow cytometry, validation set, pilot screen (AID 504459;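 active = percent response above 42, roughly 3 SD of non-fluorescent test compounds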;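 note: agonist-driven loss of surface beta2AR via internalization measured by FAP dye flow cytometry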); settings: Am2.2-beta2AR cells, at 10 µM, stronger effect = higher value
# Chain of Beta-2 adrenergic receptor (Homo sapiens) (P07550 whole entry, looked up): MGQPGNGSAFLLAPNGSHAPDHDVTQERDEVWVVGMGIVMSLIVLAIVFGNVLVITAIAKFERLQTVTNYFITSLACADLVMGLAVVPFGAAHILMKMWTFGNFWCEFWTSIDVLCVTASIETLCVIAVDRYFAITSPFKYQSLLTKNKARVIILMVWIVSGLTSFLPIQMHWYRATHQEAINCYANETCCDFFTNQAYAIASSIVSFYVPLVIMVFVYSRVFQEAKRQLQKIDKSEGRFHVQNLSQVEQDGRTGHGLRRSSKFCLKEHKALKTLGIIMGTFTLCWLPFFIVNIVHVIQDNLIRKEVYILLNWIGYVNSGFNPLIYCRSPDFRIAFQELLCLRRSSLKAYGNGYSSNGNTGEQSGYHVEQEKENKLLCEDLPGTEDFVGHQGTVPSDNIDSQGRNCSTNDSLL
# [15] = molecular target: AP-2 complex subunit beta (Homo sapiens) (UniProt P63010); test: beta-arrestin/AP2 interaction blockers – biochemical, validation set, GST-AP2 beads, flow cytometry, pilot screen (AID 504541;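 active = inhibition above 54%, about 3 SD of non-fluorescent compounds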;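 note: AP2 carries R879A mutation and is captured from E. coli lysate; bead-bound FITC arrestin peptide fluorescence measuring arrestin peptide binding to AP2; 0% = DMSO wells and 100% = excess unlabeled arrestin peptide control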); settings: FITC arrestin peptide, at 10 µM, stronger effect = higher value, AP2 beta2 appendage fragment, R879A mutant
# Chain of AP-2 complex subunit beta (Homo sapiens) (P63010 whole entry, looked up, the tested form may be a part, one chain of several): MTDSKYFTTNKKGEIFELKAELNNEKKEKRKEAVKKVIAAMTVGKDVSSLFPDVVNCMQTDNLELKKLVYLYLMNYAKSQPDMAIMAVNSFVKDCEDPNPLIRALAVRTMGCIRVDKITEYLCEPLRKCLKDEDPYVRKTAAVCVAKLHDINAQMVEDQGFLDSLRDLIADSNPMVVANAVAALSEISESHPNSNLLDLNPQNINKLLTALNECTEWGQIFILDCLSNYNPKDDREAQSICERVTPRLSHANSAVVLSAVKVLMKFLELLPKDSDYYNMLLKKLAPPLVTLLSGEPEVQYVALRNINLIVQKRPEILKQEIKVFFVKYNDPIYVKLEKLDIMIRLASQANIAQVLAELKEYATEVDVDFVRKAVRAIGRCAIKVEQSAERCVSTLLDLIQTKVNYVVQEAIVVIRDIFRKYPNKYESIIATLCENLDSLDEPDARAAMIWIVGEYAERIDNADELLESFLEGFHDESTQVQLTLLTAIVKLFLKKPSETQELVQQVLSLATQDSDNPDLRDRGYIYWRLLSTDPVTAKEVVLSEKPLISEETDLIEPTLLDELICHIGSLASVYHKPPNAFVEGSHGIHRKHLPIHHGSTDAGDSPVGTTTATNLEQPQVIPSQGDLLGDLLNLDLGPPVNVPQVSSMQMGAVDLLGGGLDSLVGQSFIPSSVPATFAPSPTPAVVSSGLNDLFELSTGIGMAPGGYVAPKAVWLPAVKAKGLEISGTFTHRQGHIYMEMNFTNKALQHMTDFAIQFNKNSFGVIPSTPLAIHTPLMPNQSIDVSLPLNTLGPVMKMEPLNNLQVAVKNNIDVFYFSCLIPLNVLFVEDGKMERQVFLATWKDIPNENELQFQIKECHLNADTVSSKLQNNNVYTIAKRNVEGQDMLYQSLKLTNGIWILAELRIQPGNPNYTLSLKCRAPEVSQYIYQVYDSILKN
# [16] = cytosolic pH regulators acting via V-ATPase – S. cerevisiae, pHLuorin, HTS validation (AID 504600; in the data active = response above about 15%;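 note: plate controls were DMSO for no effect and reference compound for full effect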); settings: V-ATPase proton transport, at 10 µM, stronger effect = higher value
# [17] = system: anti-desmoglein-3 scFv antibody binding to human DSG3; test: blockers of pathogenic pemphigus antibody–desmoglein-3 binding – biochemical, validation compound set, bead-based, flow cytometry, pilot screen (AID 588368;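 active = binding below the plate cutoff, the plate median minus 3 SD, with a reading above zero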;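 note: signal is the median channel fluorescence of bead-bound GFP antibody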); settings: Protein G beads, DSG3-Fc, scFv-GFP binding, at 10 µM, stronger effect = lower value
# [18] = Nile Red efflux blockade in pump-expressing yeast – validation compound set, multiplex, phenotypic, pilot screen (AID 588506;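 active = efflux inhibition above 0.42, the validation set average plus 4 SD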;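 note: Nile Red retained in cells so higher fluorescence means more efflux inhibition; 0 = negative control wells and 1 = enniatin B 25 µM full block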); settings: S. cerevisiae pump-expressing triplex, Nile Red efflux flow cytometry; at 10 µM; stronger effect = higher value; the pumps come from Candida albicans
# [19] = molecular target: ATP-binding cassette sub-family B member 6 (Homo sapiens) (UniProt Q9NP58); test: blockers of ABCB6-driven porphyrin uptake – K562-ABCB6 cells, flow cytometry, validation set, pilot screen (AID 588550;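 active = inhibition above the screen-wide mean plus 3 SD, about 51%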;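 note: 0% = DMSO wells and 100% = benzethonium chloride 70 µM positive control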); settings: K562-ABCB6 porphyrin accumulation, 1 h, at 10 µM, stronger effect = higher value
# Chain of ATP-binding cassette sub-family B member 6 (Homo sapiens) (Q9NP58 whole entry, looked up): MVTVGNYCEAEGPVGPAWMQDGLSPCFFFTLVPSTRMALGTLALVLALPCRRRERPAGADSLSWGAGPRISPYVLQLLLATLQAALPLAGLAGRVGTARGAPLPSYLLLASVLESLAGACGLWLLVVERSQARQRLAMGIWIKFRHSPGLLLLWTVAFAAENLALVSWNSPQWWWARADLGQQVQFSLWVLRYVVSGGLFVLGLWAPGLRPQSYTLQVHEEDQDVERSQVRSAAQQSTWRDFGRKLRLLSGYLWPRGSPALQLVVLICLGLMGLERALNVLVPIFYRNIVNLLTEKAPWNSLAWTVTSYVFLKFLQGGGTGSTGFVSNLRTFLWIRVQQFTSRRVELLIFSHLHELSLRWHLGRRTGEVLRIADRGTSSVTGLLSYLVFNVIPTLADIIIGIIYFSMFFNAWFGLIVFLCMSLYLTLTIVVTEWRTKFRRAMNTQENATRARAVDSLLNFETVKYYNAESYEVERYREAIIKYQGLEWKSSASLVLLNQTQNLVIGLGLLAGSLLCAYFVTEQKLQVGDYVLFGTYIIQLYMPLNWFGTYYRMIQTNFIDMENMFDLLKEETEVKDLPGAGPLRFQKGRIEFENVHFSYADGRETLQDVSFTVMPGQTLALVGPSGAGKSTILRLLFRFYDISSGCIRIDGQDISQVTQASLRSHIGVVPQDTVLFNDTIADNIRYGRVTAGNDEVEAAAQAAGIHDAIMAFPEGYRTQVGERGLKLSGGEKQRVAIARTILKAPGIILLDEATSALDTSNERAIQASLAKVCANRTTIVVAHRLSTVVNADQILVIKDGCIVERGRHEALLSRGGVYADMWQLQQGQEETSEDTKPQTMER
# [20] = AML differentiation inducers, ER-HoxA9 marrow cells – cell-based, GFP/MAC1 double positive, flow cytometry, validation set, primary screen (AID 588685); settings: stronger effect = higher value, normalized: vehicle 0, fulvestrant 100;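 note: compound exposure lasts four days before antibody staining and flow analysis; 0% = DMSO wells and 100% = 5 µM fulvestrant positive control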
# [21] = measured here: daughter cell gate
# [22] = measured here: mother cell gate
# [23] = measured here: daughter cell gate response
# [24] = measured here: mother cell gate response
structure (smiles),measurement,setting,value
C[C@]12CC[C@H]3[C@@H](CCC4=CC(=O)CC[C@@]43C)[C@@H]1CC[C@@H]2C(=O)CO,percent of DMSO control GFP,[1],93.7% (inactive)
same,GFP response vs DMSO,[2],119% (inactive)
same,percent response of DMSO control,[3],102% (inactive)
same,GFP response vs DMSO,[4],84.7% (inactive)
same,"GFP response, % of DMSO",[5],84.3% (inactive)
same,GFP response vs DMSO,[6],97.8% (inactive)
same,GFP response vs DMSO,[6]; [21],95.3%
same,GFP response vs DMSO,[6]; [22],98.4%
same,GFP response relative to DMSO,[7],107% (inactive)
same,GFP response relative to DMSO,[7]; [23],106%
same,GFP response relative to DMSO,[7]; [24],106%
same,GFP response vs DMSO,[8],93.5% (inactive)
same,"GFP response, % of DMSO",[9],91.3% (inactive)
same,"GFP response, % of DMSO",[9]; [21],89.9%
same,"GFP response, % of DMSO",[9]; [22],91.2%
same,double positive events,[10],56.7%
same,vesicle binding response,[10],201% (inactive)
same,inhibition,[11],-13.9% (inactive)
same,superoxide response (% of plate),[12],104% (inactive)
same,aptamer binding inhibition,[13],-4% (inactive)
same,response,[14],-2.3% (inactive)
same,inhibition,[15],11.7% (inactive)
same,response,[16],-4.52% (inactive)
same,binding (% of control),[17],111% (inactive)
same,efflux inhibition (fraction of control),[18],-0.02 (inactive)
same,inhibition,[19],7% (inactive)
same,differentiation response,[20],14.7% (inactive)
COc1ccc(-c2[nH]ncc2CN(CCO)Cc2cccs2)c(F)c1,percent of DMSO control GFP,[1],102% (inactive)
same,GFP response vs DMSO,[2],105% (inactive)
same,percent response of DMSO control,[3],104% (inactive)
same,GFP response vs DMSO,[4],99.1% (inactive)
same,"GFP response, % of DMSO",[5],105% (inactive)
same,GFP response vs DMSO,[6],96.8% (inactive)
same,GFP response vs DMSO,[6]; [21],97.4%
same,GFP response vs DMSO,[6]; [22],98.4%
same,GFP response relative to DMSO,[7],94.1% (inactive)
same,GFP response relative to DMSO,[7]; [23],94.4%
same,GFP response relative to DMSO,[7]; [24],94%
same,GFP response vs DMSO,[8],100% (inactive)
same,"GFP response, % of DMSO",[9],99.7% (inactive)
same,"GFP response, % of DMSO",[9]; [21],103%
same,"GFP response, % of DMSO",[9]; [22],99.7%
same,double positive events,[10],62.7%
same,vesicle binding response,[10],142% (inactive)
same,inhibition,[11],5.61% (inactive)
same,superoxide response (% of plate),[12],92.5% (inactive)
same,aptamer binding inhibition,[13],5% (inactive)
same,response,[14],-21% (inactive)
same,inhibition,[15],53.1% (inactive)
same,response,[16],-4.99% (inactive)
same,binding (% of control),[17],99.8% (inactive)
same,efflux inhibition (fraction of control),[18],0.08 (inactive)
same,inhibition,[19],-5% (inactive)
same,differentiation response,[20],-0.18% (inactive)
O=c1cnn([C@@H]2O[C@H](CO)[C@@H](O)[C@H]2O)c(=O)[nH]1,percent of DMSO control GFP,[1],84.9% (active)
same,GFP response vs DMSO,[2],88.8% (inactive)
same,percent response of DMSO control,[3],80.8% (inactive)
same,GFP response vs DMSO,[4],129% (inactive)
same,"GFP response, % of DMSO",[5],98% (inactive)
same,GFP response vs DMSO,[6],80.6% (inactive)
same,GFP response vs DMSO,[6]; [21],81%
same,GFP response vs DMSO,[6]; [22],81.6%
same,GFP response relative to DMSO,[7],109% (inactive)
same,GFP response relative to DMSO,[7]; [23],104%
same,GFP response relative to DMSO,[7]; [24],109%
same,GFP response vs DMSO,[8],93.3% (inactive)
same,"GFP response, % of DMSO",[9],77.7% (inactive)
same,"GFP response, % of DMSO",[9]; [21],77.9%
same,"GFP response, % of DMSO",[9]; [22],74.6%
same,double positive events,[10],62.2%
same,vesicle binding response,[10],127% (inactive)
same,inhibition,[11],13.4% (inactive)
same,superoxide response (% of plate),[12],124% (inactive)
same,aptamer binding inhibition,[13],1% (inactive)
same,response,[14],-10.1% (inactive)
same,inhibition,[15],-3.47% (inactive)
same,response,[16],-1.24% (inactive)
same,binding (% of control),[17],107% (inactive)
same,efflux inhibition (fraction of control),[18],-0.04 (inactive)
same,inhibition,[19],0% (inactive)
same,differentiation response,[20],1.91% (inactive)
